Results reported in the supplement of paper PMC11732987, “Enantioselective OTUD7B fragment discovery through chemoproteomics screening and high-throughput optimisation” (Communications Chemistry, 2025).

Assays:
Test in all cases: log2 ratio of Biotin-Ahx-Ub-VS probe labelling (fragment/DMSO); higher = less target engagement (more negative = stronger competition), active = hit call of the paper (q ≤ 0.05, log2 ratio ≤ -1)
Conditions in all cases: compound concentration: 200 uM; treatment time: 3 h
[1] = biological target: USP34 (UniProt Q70CQ2)
Sequence of USP34 (Q70CQ2 whole entry, the tested form may be a part): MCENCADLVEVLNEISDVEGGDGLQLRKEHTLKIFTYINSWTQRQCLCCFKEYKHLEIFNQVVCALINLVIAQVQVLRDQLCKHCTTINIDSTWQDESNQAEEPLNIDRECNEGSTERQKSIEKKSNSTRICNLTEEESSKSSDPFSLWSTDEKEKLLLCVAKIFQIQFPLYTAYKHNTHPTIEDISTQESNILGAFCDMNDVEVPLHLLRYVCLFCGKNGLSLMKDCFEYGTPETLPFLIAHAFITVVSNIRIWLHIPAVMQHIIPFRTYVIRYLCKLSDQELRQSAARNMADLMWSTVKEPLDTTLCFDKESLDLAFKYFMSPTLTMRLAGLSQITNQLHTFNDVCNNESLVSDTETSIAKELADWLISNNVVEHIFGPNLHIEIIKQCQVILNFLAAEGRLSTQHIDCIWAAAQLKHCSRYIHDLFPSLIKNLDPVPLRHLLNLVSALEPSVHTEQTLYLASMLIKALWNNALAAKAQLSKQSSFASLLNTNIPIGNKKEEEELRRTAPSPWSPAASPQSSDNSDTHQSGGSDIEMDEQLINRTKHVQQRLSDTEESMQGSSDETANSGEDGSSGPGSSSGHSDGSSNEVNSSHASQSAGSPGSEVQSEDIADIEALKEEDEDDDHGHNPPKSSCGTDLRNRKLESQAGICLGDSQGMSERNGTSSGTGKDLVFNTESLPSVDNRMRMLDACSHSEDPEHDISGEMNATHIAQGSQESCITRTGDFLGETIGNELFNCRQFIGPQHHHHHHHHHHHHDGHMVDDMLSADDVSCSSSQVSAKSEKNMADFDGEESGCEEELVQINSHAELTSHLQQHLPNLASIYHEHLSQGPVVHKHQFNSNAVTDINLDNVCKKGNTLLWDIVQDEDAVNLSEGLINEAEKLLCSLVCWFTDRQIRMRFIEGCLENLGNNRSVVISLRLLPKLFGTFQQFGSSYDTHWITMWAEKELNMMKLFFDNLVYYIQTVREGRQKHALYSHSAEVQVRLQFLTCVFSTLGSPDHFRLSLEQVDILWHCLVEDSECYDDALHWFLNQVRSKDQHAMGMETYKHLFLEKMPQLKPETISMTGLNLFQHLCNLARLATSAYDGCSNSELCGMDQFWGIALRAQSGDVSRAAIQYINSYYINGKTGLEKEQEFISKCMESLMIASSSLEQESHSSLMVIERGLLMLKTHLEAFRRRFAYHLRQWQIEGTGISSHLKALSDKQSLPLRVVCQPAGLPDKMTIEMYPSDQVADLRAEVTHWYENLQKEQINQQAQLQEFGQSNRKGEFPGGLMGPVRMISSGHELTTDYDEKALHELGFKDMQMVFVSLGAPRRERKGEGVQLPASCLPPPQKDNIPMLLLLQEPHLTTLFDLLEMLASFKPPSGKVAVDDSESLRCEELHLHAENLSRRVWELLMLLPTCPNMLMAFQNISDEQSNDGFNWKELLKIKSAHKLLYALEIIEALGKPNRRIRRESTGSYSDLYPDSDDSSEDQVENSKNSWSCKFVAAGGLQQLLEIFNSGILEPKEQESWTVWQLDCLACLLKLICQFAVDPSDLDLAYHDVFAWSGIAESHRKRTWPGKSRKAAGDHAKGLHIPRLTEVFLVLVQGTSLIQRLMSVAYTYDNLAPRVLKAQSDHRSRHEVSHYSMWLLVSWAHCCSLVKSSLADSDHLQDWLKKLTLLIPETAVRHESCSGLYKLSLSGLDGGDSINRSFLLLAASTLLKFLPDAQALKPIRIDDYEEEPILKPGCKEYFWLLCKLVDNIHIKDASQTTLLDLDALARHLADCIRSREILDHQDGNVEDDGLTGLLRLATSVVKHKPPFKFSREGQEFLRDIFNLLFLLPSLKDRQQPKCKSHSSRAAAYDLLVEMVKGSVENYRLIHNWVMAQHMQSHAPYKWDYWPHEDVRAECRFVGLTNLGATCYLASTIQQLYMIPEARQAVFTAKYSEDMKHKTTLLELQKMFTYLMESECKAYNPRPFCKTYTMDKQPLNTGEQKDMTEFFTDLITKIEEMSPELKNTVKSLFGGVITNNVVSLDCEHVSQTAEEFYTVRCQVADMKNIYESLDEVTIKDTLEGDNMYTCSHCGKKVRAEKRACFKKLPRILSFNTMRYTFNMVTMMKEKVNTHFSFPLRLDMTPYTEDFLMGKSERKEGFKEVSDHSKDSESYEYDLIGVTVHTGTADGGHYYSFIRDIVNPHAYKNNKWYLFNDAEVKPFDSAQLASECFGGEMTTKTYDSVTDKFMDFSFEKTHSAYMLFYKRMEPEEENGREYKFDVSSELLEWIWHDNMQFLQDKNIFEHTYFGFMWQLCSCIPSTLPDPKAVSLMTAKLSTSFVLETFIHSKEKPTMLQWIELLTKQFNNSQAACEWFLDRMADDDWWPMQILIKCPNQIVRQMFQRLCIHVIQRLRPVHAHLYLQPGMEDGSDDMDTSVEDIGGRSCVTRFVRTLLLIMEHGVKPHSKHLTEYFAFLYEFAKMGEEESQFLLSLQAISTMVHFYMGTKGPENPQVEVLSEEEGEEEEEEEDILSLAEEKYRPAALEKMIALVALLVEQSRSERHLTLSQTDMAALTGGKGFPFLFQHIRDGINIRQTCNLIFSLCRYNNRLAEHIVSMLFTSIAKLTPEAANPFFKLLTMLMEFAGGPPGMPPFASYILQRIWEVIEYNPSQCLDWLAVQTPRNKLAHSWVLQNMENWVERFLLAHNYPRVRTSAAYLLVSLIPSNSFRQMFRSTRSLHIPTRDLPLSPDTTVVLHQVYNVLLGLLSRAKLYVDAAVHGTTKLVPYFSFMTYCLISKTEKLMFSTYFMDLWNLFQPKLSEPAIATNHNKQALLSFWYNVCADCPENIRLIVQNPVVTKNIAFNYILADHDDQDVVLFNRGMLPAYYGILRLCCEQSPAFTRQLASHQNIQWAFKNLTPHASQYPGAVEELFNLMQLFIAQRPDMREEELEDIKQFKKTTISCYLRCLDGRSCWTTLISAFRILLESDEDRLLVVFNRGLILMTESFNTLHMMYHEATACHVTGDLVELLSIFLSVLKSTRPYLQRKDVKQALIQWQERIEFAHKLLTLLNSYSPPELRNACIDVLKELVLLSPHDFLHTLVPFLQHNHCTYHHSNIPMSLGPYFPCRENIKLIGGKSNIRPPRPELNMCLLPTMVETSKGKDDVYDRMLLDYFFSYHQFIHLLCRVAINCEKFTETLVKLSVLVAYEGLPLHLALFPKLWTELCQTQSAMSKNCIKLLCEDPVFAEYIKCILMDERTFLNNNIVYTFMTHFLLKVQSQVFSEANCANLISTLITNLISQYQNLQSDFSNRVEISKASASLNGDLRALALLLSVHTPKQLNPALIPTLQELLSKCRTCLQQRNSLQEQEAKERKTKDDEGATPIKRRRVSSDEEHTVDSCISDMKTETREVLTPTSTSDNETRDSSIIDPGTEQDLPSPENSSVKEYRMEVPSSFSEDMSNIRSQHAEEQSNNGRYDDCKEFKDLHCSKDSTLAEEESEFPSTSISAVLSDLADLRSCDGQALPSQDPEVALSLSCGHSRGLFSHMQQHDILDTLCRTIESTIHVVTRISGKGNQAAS
Summary of the method: (§1)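 Labelled DUBs from HEK293T lysate were NeutrAvidin-enriched, digested with LysC and trypsin, and run by diaPASEF LC-MS/MS. Before that, each 495 µg sample in Tris/CHAPS/IGEPAL buffer with protease inhibitors was treated in triplicate with fragment at 200 µM or vehicle for 3 h, then with Biotin-Ahx-Ub-VS at 0.5 µM final for 1 h. Values are average log2 ratios of fragment over vehicle by unpaired t-test, based on global-median-normalised Spectronaut label-free quantities from proteins with ≥2 unique peptides.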

[2] = biological target: T1, USP36 (UniProt Q9P275)
T1 sequence (whole entry): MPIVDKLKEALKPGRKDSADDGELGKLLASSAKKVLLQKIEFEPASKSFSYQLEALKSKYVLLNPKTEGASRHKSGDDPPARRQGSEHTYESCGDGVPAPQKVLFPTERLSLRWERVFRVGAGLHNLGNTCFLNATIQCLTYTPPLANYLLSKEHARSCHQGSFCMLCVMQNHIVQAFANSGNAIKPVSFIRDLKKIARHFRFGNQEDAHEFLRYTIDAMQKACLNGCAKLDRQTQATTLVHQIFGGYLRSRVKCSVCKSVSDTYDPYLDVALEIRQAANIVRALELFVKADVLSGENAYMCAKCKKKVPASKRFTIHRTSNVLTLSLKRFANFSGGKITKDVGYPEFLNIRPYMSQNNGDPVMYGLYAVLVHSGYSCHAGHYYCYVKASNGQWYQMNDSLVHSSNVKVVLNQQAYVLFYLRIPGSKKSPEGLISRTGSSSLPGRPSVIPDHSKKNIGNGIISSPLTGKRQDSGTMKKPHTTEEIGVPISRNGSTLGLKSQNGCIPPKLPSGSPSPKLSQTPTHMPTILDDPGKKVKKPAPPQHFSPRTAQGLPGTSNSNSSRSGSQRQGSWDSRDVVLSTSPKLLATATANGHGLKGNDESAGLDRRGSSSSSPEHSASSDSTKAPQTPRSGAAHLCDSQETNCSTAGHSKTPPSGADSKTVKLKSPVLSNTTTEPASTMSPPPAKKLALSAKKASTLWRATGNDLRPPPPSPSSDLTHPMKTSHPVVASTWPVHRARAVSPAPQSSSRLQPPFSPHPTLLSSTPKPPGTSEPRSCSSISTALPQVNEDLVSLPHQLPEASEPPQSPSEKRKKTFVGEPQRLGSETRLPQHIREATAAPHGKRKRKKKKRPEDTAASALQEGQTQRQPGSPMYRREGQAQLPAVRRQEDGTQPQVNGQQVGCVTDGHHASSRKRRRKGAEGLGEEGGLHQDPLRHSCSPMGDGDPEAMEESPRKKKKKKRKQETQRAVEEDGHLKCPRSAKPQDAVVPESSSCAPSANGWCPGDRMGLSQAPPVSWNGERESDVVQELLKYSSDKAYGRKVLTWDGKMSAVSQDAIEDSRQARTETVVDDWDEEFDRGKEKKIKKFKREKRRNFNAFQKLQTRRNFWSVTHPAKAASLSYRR
Summary of the method: as §1

[3] = biological target: T2, USP38 (UniProt Q8NB14)
T2 sequence (whole entry): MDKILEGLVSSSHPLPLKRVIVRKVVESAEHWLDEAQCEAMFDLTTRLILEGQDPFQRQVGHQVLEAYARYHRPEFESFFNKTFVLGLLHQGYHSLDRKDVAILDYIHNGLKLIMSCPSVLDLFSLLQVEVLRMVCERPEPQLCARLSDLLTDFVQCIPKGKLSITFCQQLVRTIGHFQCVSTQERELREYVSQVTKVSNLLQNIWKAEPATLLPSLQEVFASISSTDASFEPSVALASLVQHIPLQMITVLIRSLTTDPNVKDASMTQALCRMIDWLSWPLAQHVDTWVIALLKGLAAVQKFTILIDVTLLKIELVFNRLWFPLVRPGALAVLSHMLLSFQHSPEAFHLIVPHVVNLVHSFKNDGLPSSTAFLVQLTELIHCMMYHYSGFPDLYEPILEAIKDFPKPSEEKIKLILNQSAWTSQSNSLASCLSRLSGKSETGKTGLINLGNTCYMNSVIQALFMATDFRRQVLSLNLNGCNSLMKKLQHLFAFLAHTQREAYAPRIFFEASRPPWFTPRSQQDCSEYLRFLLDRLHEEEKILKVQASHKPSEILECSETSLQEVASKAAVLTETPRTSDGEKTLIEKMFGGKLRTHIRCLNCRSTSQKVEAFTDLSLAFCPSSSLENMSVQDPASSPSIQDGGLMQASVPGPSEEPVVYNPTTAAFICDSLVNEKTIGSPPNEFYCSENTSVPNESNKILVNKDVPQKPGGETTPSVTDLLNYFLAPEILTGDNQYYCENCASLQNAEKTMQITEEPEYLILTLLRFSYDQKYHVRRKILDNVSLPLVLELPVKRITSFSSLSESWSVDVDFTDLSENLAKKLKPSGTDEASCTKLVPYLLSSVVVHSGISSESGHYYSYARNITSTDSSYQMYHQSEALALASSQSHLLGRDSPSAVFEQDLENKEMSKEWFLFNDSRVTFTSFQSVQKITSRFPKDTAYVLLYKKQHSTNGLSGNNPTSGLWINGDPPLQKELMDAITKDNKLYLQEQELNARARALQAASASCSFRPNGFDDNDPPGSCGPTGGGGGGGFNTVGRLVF
Summary of the method: as §1

[4] = biological target: T3, USP39 (UniProt Q53GS9)
T3 sequence (whole entry): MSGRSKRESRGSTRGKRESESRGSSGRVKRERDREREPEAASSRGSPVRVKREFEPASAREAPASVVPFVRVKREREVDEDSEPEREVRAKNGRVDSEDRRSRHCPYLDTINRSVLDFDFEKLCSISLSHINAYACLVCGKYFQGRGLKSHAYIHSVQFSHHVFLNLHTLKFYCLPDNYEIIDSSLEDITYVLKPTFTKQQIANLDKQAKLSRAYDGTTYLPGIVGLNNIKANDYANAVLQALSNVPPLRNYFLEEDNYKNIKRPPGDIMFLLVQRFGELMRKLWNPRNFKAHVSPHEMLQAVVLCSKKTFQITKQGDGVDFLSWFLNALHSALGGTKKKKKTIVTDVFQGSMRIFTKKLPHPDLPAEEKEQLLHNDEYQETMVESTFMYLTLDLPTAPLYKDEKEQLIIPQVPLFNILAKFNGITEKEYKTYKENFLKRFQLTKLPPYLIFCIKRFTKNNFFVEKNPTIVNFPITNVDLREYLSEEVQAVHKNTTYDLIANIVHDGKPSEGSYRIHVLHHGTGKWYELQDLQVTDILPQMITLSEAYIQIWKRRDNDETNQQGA
Summary of the method: as §1

[5] = biological target: T4, USP4 (UniProt Q13107)
T4 sequence (whole entry): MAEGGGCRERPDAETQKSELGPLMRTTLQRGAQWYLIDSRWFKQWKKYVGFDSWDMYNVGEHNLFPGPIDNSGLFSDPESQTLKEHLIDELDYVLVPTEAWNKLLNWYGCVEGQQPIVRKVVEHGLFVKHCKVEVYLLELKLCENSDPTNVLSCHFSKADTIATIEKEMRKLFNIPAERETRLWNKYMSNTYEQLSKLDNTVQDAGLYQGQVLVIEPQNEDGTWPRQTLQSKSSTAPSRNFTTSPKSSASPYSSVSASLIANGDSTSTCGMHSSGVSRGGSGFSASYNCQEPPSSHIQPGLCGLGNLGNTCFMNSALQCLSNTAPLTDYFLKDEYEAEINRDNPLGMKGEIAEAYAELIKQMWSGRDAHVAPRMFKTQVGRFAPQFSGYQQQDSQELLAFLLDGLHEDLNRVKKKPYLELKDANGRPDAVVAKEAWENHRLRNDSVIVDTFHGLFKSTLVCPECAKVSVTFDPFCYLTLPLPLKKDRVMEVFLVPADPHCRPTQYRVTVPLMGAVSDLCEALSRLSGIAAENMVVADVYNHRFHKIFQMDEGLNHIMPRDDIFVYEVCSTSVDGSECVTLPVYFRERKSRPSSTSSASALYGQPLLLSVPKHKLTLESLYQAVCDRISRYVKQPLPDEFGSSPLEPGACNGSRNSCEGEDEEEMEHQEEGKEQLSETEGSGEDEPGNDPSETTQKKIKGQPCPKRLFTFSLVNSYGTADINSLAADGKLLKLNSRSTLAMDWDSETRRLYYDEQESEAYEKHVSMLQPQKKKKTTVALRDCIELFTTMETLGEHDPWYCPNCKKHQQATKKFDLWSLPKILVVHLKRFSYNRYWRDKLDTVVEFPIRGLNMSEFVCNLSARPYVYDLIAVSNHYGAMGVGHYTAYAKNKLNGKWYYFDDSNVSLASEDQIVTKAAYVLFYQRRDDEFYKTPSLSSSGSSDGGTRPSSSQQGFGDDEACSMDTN
Summary of the method: as §1

Measured: log2 ratio of Biotin-Ahx-Ub-VS probe labelling

O=C(CCl)N1CCC(c2ccn[nH]2)C1 (stereo not given)
inactive: [1] 0.0363 | [2] -0.353 | [3] -0.148 | [4] 0.00596 | [5] -0.113
